# Data published in PubChem BioAssay (NCI).
# Values joined by “and” are separate entries in the source; they are usually repeats but may differ in a detail not shown here. Equal values may be shown once. About 79,000 compounds went through this panel and 15% of them were active in at least one assay; those are over-represented in the sample as a whole. Active and inactive are the calls of the source. No stated cut-off is given here; in the data, active means growth inhibition above about 70%; inactive means the rest.
# Experiment: NCI Yeast Anticancer Drug Screen. Data for the sgs1 mgt1 strain (AID 161);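 further: 0% = growth of cultures given vehicle only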
# Conditions: S. cerevisiae sgs1 mgt1 strain, at 50.0 µM, stronger effect = higher value
# Summary of the method: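 Growth of a repair-deficient yeast mutant was monitored after compound treatment and expressed as inhibition relative to vehicle-treated cultures.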
row,Structure (SMILES),growth inhibition
1,NC(=O)c1ccc(NN=O)nc1,1.1% (inactive)
2,CCOC(=O)C(=O)CC(=O)[C@H]1CC[C@H]2[C@@H]3CC[C@@H]4C[C@H](O)CC[C@]4(C)[C@H]3C(=O)C[C@]12C,40.8% (inactive)
3,CCCN1CCC2(CC1)COCc1ccccc12,28.4% (inactive)
4,NCC(O)c1ccc2c(c1)OCO2 (stereo not given),-11.3% (inactive)
5,O=C(CF)NCCCl,-1.65% (inactive)
6,Cc1ccc([As]=[As]c2ccc(C)cc2N)c(N)c1 (stereo not given),-3.95% (inactive)
7,CN(C)NP(c1ccccc1)c1ccccc1,-5.95% (inactive)
8,Oc1ccc(C(O)C2CCCCN2)cc1O (stereo not given),-0.25% (inactive)
9,CC(=O)OCC1OC(OC(C)=O)C(N(CCCl)CCCl)C(OC(C)=O)C1OC(C)=O (stereo not given),6.75% (inactive)
10,[N-]=[N+]=Nc1cc(=O)oc2ccccc12,-8.25% (inactive)
11,COc1ccc2c(c1O)C13CCN(C)C(C2)C1CCC(O)C3 (stereo not given),-11.8% (inactive)
12,O=[N+]([O-])O.[Tl],-16.8% (inactive)
13,CCCCC(CC)C(O)P(=O)(OCC)OCC (stereo not given),-2.3% (inactive)
14,COc1cccc(/C=N/[N-]C(=O)c2ccncc2)c1[O-].[Ni+2].[OH3+],-12.1% (inactive)
15,NC(N)=NOCC[C@@H](N)C(=O)O,8.85% (inactive)
16,O=Cc1ccccc1O,12.4% (inactive)
17,O=C(OCCOCCOC(=O)C(Cl)(Cl)Cl)C(Cl)(Cl)Cl,-29.4% (inactive)
18,CCC1(c2c(F)c(F)c(N)c(F)c2F)CCC(=O)NC1=O (stereo not given),-1% (inactive)
19,COc1cc2ccnc(C3(OC(=O)c4ccccc4)CCN(CCc4ccccc4)CC3)c2cc1OC,-21.9% (inactive)
20,CN1C(=O)C2(Cc3cn(C45CC67SSC(CO)(C(=O)N6C4Nc4ccccc45)N(C)C7=O)c4ccccc34)SSC1(CO)C(=O)N2C (stereo not given),90.3% (active)

row,Structure (SMILES),growth inhibition
1,CC1C/C(=C\N=[N+]=[N-])C(=O)O1 (stereo not given),6% (inactive)
2,S=c1sc(-c2ccc(Cl)cc2)c[se]1,-13.3% (inactive)
3,CN(C)C(=O)Sc1c(Cl)cc(S(=O)(=O)F)cc1[N+](=O)[O-],27.9% (inactive)
4,NC1=NC(=O)C(c2ccccc2)(c2ccccc2)O1,5.95% (inactive)
5,O=Cc1ccccc1O.[Pr],37% (inactive)
6,O=P(Nc1ccc(Cl)cc1)(Oc1ccccc1)N(CCCl)CCCl (stereo not given),-6.75% (inactive)
7,CC12CCC(OC3OC(CO)C(OC4OC(CO)C(O)C(O)C4O)C(O)C3O)CC1CCC1C2CCC2(C)C(C3=CC(=O)OC3)CCC12O (stereo not given),-14.2% (inactive)
8,CC1=C[C@H]2[C@@]3(O)[C@H](C)C[C@]4(OC(=O)C(C)C)[C@H]([C@@H]3C=C(CO)C[C@]2(O)C1=O)C4(C)C,4.8% (inactive)
9,Oc1cccc2cccnc12.[Cr],-7.65% (inactive)
10,CC12CCC3C(CC=C4CC(=O)CCC43CCO)C1CCC2Oc1ccccc1 (stereo not given),-2.45% (inactive)
11,CC(=O)[CH-]C(C)=O.CC(=O)[CH-]C(C)=O.CC(=O)[CH-]C(C)=O.[Ga+3],15.3% (inactive)
12,Cc1ccc(CI)cc1,-22.9% (inactive)
13,COc1ccc2c3c1O[C@]1(C)C34CCN(C)C(C2)C42C=C[C@@]1(OC)c1c(O)ccc(O)c12,-12.8% (inactive)
14,CO/N=C1\CC(C)N2C(=O)C(C(C)C)NC(=O)C(NC(=O)c3c4nc5c(C(=O)NC6C(=O)NC(C(C)C)C(=O)N7C(C)CC(O)C7C(=O)N(C)CC(=O)N(C)C(C(C)C)C(=O)OC6C)ccc(C)c5oc-4c(C)c(=O)c3N)C(CO)OC(=O)C(C)N(C)C(=O)CN(C)C(=O)C12 (stereo not given),9.35% (inactive)
15,Cc1c(Cl)cccc1NC(=O)C(=O)C1C(=O)NC(=O)NC1=O,-13.8% (inactive)
16,COc1ccc2c3c1OC1C(Oc4nnnn4-c4ccccc4)C=CC4C(C2)N(C)CCC341 (stereo not given),13.5% (inactive)
17,CC(C)N(N=O)C(C)C,6.85% (inactive)
18,C[C@]12Cc3cnc(-c4ccccc4)nc3C[C@@H]1CC[C@@H]1[C@@H]2CC[C@@]2(C)[C@H]1CC[C@]2(C)O,13.1% (inactive)
19,c1cc2c(c(NC3=NCCO3)c1)CCCC2,-2.5% (inactive) and 6.05% (inactive)
20,CCNC(Cc1ccccc1)c1ccco1 (stereo not given),-15.5% (inactive)

# Experiment: NCI Yeast Anticancer Drug Screen. Data for the cln2 rad14 strain (AID 165);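 further: 0% = growth equal to vehicle treated cultures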
# Conditions: S. cerevisiae cln2 rad14 strain, at 50.0 µM, stronger effect = higher value
# Summary of the method: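 Growth inhibition, relative to vehicle-treated controls, is the read-out. The test organism is a yeast strain with defined genetic alterations, cln2 rad14.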
row,Structure (SMILES),growth inhibition
1,NC(=O)c1ccc(NN=O)nc1,-9.85% (inactive)
2,CCOC(=O)C(=O)CC(=O)[C@H]1CC[C@H]2[C@@H]3CC[C@@H]4C[C@H](O)CC[C@]4(C)[C@H]3C(=O)C[C@]12C,37.5% (inactive)
3,CCCN1CCC2(CC1)COCc1ccccc12,12.6% (inactive)
4,NCC(O)c1ccc2c(c1)OCO2 (stereo not given),-31.4% (inactive)
5,O=C(CF)NCCCl,9.5% (inactive)
6,Cc1ccc([As]=[As]c2ccc(C)cc2N)c(N)c1 (stereo not given),-9.95% (inactive)
7,CN(C)NP(c1ccccc1)c1ccccc1,-6.1% (inactive)
8,Oc1ccc(C(O)C2CCCCN2)cc1O (stereo not given),-17.9% (inactive)
9,CC(=O)OCC1OC(OC(C)=O)C(N(CCCl)CCCl)C(OC(C)=O)C1OC(C)=O (stereo not given),23.9% (inactive)
10,[N-]=[N+]=Nc1cc(=O)oc2ccccc12,13.6% (inactive)
11,COc1ccc2c(c1O)C13CCN(C)C(C2)C1CCC(O)C3 (stereo not given),-11.8% (inactive)
12,O=[N+]([O-])O.[Tl],6.8% (inactive)
13,CCCCC(CC)C(O)P(=O)(OCC)OCC (stereo not given),-21.9% (inactive)
14,COc1cccc(/C=N/[N-]C(=O)c2ccncc2)c1[O-].[Ni+2].[OH3+],18.1% (inactive)
15,NC(N)=NOCC[C@@H](N)C(=O)O,20.2% (inactive)
16,O=Cc1ccccc1O,-10.4% (inactive)
17,O=C(OCCOCCOC(=O)C(Cl)(Cl)Cl)C(Cl)(Cl)Cl,39.2% (inactive)
18,CCC1(c2c(F)c(F)c(N)c(F)c2F)CCC(=O)NC1=O (stereo not given),16.4% (inactive)
19,COc1cc2ccnc(C3(OC(=O)c4ccccc4)CCN(CCc4ccccc4)CC3)c2cc1OC,-17.1% (inactive)
20,CN1C(=O)C2(Cc3cn(C45CC67SSC(CO)(C(=O)N6C4Nc4ccccc45)N(C)C7=O)c4ccccc34)SSC1(CO)C(=O)N2C (stereo not given),89.2% (active)

row,Structure (SMILES),growth inhibition
1,CC1C/C(=C\N=[N+]=[N-])C(=O)O1 (stereo not given),-4.9% (inactive)
2,S=c1sc(-c2ccc(Cl)cc2)c[se]1,-33.2% (inactive)
3,CN(C)C(=O)Sc1c(Cl)cc(S(=O)(=O)F)cc1[N+](=O)[O-],29.9% (inactive)
4,NC1=NC(=O)C(c2ccccc2)(c2ccccc2)O1,-0.65% (inactive)
5,O=Cc1ccccc1O.[Pr],8.4% (inactive)
6,O=P(Nc1ccc(Cl)cc1)(Oc1ccccc1)N(CCCl)CCCl (stereo not given),-9.4% (inactive)
7,CC12CCC(OC3OC(CO)C(OC4OC(CO)C(O)C(O)C4O)C(O)C3O)CC1CCC1C2CCC2(C)C(C3=CC(=O)OC3)CCC12O (stereo not given),-7.95% (inactive)
8,CC1=C[C@H]2[C@@]3(O)[C@H](C)C[C@]4(OC(=O)C(C)C)[C@H]([C@@H]3C=C(CO)C[C@]2(O)C1=O)C4(C)C,3.9% (inactive)
9,Oc1cccc2cccnc12.[Cr],-7% (inactive)
10,CC12CCC3C(CC=C4CC(=O)CCC43CCO)C1CCC2Oc1ccccc1 (stereo not given),16.4% (inactive)
11,CC(=O)[CH-]C(C)=O.CC(=O)[CH-]C(C)=O.CC(=O)[CH-]C(C)=O.[Ga+3],42.6% (inactive)
12,Cc1ccc(CI)cc1,18.9% (inactive)
13,COc1ccc2c3c1O[C@]1(C)C34CCN(C)C(C2)C42C=C[C@@]1(OC)c1c(O)ccc(O)c12,7.9% (inactive)
14,CO/N=C1\CC(C)N2C(=O)C(C(C)C)NC(=O)C(NC(=O)c3c4nc5c(C(=O)NC6C(=O)NC(C(C)C)C(=O)N7C(C)CC(O)C7C(=O)N(C)CC(=O)N(C)C(C(C)C)C(=O)OC6C)ccc(C)c5oc-4c(C)c(=O)c3N)C(CO)OC(=O)C(C)N(C)C(=O)CN(C)C(=O)C12 (stereo not given),20% (inactive)
15,Cc1c(Cl)cccc1NC(=O)C(=O)C1C(=O)NC(=O)NC1=O,-6% (inactive)
16,COc1ccc2c3c1OC1C(Oc4nnnn4-c4ccccc4)C=CC4C(C2)N(C)CCC341 (stereo not given),21.6% (inactive)
17,CC(C)N(N=O)C(C)C,1.9% (inactive)
18,C[C@]12Cc3cnc(-c4ccccc4)nc3C[C@@H]1CC[C@@H]1[C@@H]2CC[C@@]2(C)[C@H]1CC[C@]2(C)O,9.55% (inactive)
19,c1cc2c(c(NC3=NCCO3)c1)CCCC2,-45.5% (inactive) and 0.05% (inactive)
20,CCNC(Cc1ccccc1)c1ccco1 (stereo not given),18.8% (inactive)
